According to PubChem BioAssay (NCI):
About 83,000 compounds went through this panel and 20% of them were active in at least one assay; those are over-represented in the sample as a whole.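 Compound tested at a single concentration for 48 hours in 96-well plates; a percent growth value below 10 was scored as active.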 Activity calls are given as the source filed them.

What was measured:
Assay in all cases: NCI-60 one-dose screen, 48 h (100 = growth as untreated, 0 = no growth, -100 = all killed)
Details in all cases: 10 µM unless noted
HCT-15 colon = system: HCT-15 colon
HT29 colon = system: HT29 colon
SNB-75 CNS = system: SNB-75 CNS
SNB-19 CNS = system: SNB-19 CNS
U251 CNS = system: U251 CNS
PC-3 prostate = system: PC-3 prostate
SK-MEL-5 melanoma = system: SK-MEL-5 melanoma
UACC-62 melanoma = system: UACC-62 melanoma
LOX IMVI melanoma = system: LOX IMVI melanoma
SK-MEL-28 melanoma = system: SK-MEL-28 melanoma

Measured: growth

O=C(Nc1cccc([N+](=O)[O-])c1)c1cc2ccccc2cc1O
inactive: HCT-15 colon 12.8% | HT29 colon 13.4% | SNB-19 CNS 25.8% | UACC-62 melanoma 18.8% | LOX IMVI melanoma 10% | SK-MEL-28 melanoma 28.1%
active: SNB-75 CNS 6.46% | U251 CNS 6.12% | PC-3 prostate 0.633% | SK-MEL-5 melanoma -53.6%

COc1ccc(/C=N/C2=C(C#N)C(c3cccc(Cl)c3)c3c(ccc4ccccc34)O2)cc1 (stereo not given)
inactive: HCT-15 colon 16.7% | HT29 colon 10.3% | SNB-19 CNS 26.8% | U251 CNS 25.6% | PC-3 prostate 23.8% | SK-MEL-5 melanoma 31.3% | UACC-62 melanoma 36.3% | LOX IMVI melanoma 26.7% | SK-MEL-28 melanoma 70.1%
active: SNB-75 CNS -30.1%

CN(C)CCCC1(c2ccc(F)cc2)OCc2cc(-c3cncc4ccccc34)ccc21 (stereo not given)
active: U251 CNS 3.14% | SK-MEL-5 melanoma -88.8% | SK-MEL-28 melanoma -65%
inactive: HCT-15 colon 38.3% | HT29 colon 13.5% | SNB-75 CNS 41.6% | SNB-19 CNS 54% | PC-3 prostate 44.9% | UACC-62 melanoma 11.5% | LOX IMVI melanoma 19.3%

Cc1ccc(C2=Nc3c(N)ncnc3NC(c3ccc4c(c3)OCO4)C2)cc1 (stereo not given)
inactive: HCT-15 colon 34.6% | HT29 colon 14.1% | SNB-75 CNS 53.5% | SNB-19 CNS 73.2% | U251 CNS 46.9% | PC-3 prostate 62.5% | SK-MEL-5 melanoma 33.3% | UACC-62 melanoma 48.5% | LOX IMVI melanoma 59.3% | SK-MEL-28 melanoma 58%

CC1=C(C(=O)OC(C)C)C(c2ccc3c(c2)OCO3)NC(=S)N1 (stereo not given)
inactive: HCT-15 colon 100% | HT29 colon 103% | SNB-75 CNS 95.2% | SNB-19 CNS 95.4% | U251 CNS 102% | PC-3 prostate 86% | SK-MEL-5 melanoma 98.5% | UACC-62 melanoma 85.2% | LOX IMVI melanoma 97.3% | SK-MEL-28 melanoma 106%

CO/N=C(/C)c1ccc(NC(=O)CSc2nnc(-c3ccncc3)n2-c2ccccc2)cc1
active: SNB-75 CNS -16.6%
inactive: HCT-15 colon 73% | HT29 colon 78% | SNB-19 CNS 30.4% | U251 CNS 17.4% | PC-3 prostate 49.9% | SK-MEL-5 melanoma 25.2% | UACC-62 melanoma 26.1% | LOX IMVI melanoma 65.5% | SK-MEL-28 melanoma 64.9%

CSc1nc2sc3c(c2c(=O)n1-c1ccc([N+](=O)[O-])cc1)CCCCC3
inactive: HCT-15 colon 94.6% | HT29 colon 92.6% | SNB-75 CNS 89.7% | SNB-19 CNS 86% | U251 CNS 84.5% | PC-3 prostate 85.5% | SK-MEL-5 melanoma 96.4% | UACC-62 melanoma 87.1% | LOX IMVI melanoma 94.7% | SK-MEL-28 melanoma 105%

COc1ccc2c(O)c(/C=C3\N=Nc4ncccc43)oc2c1C[C@H]1CCNC[C@H]1F
active: HCT-15 colon 7.66% | HT29 colon 5.05% | SNB-75 CNS -61.2% | U251 CNS -51% | PC-3 prostate -5.49% | SK-MEL-5 melanoma -30.1% | UACC-62 melanoma -15.4% | LOX IMVI melanoma -11% | SK-MEL-28 melanoma 8.22%
inactive: SNB-19 CNS 10.4%

O=S(=O)(NCCCNc1nccc(-c2c(-c3ccc(F)c(O)c3)nc3occn23)n1)c1ccccc1
inactive: HCT-15 colon 103% | HT29 colon 73.6% | SNB-75 CNS 96.8% | SNB-19 CNS 113% | U251 CNS 99.7% | PC-3 prostate 79.1% | SK-MEL-5 melanoma 63% | UACC-62 melanoma 10.7% | LOX IMVI melanoma 39.6% | SK-MEL-28 melanoma 24.7%

C/C(=N/O)c1ccc(F)cc1
inactive: HCT-15 colon 11.5% | HT29 colon 16.5% | SNB-75 CNS 123% | SNB-19 CNS 87.8% | U251 CNS 83.2% | PC-3 prostate 75.5% | SK-MEL-5 melanoma 89.2% | UACC-62 melanoma 78.3% | LOX IMVI melanoma 69.5% | SK-MEL-28 melanoma 126%

O=Nc1c(-c2c(O)[nH]c3ncccc23)[nH]c2ccccc12
inactive: HCT-15 colon 33.9% | HT29 colon 102% | SNB-75 CNS 31.2% | SNB-19 CNS 96.4% | U251 CNS 67.3% | PC-3 prostate 67.7% | SK-MEL-5 melanoma 72.3% | UACC-62 melanoma 56.7% | LOX IMVI melanoma 44.5% | SK-MEL-28 melanoma 75.3%

COc1ccc2[nH]cc(C(c3cc(F)cc(F)c3)c3c[nH]c4ccc(OC)cc34)c2c1
inactive: HCT-15 colon 65.2% | HT29 colon 81.5% | SNB-75 CNS 85.9% | SNB-19 CNS 82.9% | U251 CNS 86.8% | PC-3 prostate 50.2% | SK-MEL-5 melanoma 91.7% | UACC-62 melanoma 85.5% | LOX IMVI melanoma 67.3% | SK-MEL-28 melanoma 105%

CCCCCCCCn1ccc2cc(NC(=O)Cn3cc(CN4CCCCC4)nn3)ccc21
active: HCT-15 colon -40.7% | HT29 colon -61.2% | SNB-19 CNS -49.2% | U251 CNS -53.6% | SK-MEL-5 melanoma -93% | UACC-62 melanoma -81.4% | LOX IMVI melanoma -80.3% | SK-MEL-28 melanoma -85.4%
inactive: SNB-75 CNS 73.4% | PC-3 prostate 54.6%

C[C@]12C=CC(=O)C=C1CCC1C2[C@@H](O)C[C@@]2(C)C1CC[C@]2(O)C(=O)COC(=O)CCC(=O)O (stereo not given in full)
inactive: HCT-15 colon 105% | HT29 colon 105% | SNB-75 CNS 120% | SNB-19 CNS 104% | U251 CNS 103% | PC-3 prostate 93.4% | SK-MEL-5 melanoma 113% | UACC-62 melanoma 104% | LOX IMVI melanoma 102% | SK-MEL-28 melanoma 107%
